Experimental data from PubChem BioAssay (NCI).
Where “and” joins values, the source holds several entries; their conditions need not be identical. Identical values can stand only once. Compounds without any hit were thinned out: in the full panel of roughly 83,000, 20% have a hit.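 The test compound was applied at a single concentration to cells in 96-well plates for 48 hours, and percent growth was recorded.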 Unmarked numbers belong to inactive results. Calls of active or inactive are those of the source. The calls were made as follows: active = growth percent below 10; inactive = the rest. Starred links: 1 amine or outer side, 2 acyl side, 3 side chain; linkers in the order of their positions; H or OH if unused. Positions of bridges follow the written chain, without caps; N, C: chain ends. Non-standard residues stand in square brackets, D forms with d. Residues, ends and D or L forms follow the SMILES beside them. Chains are numbered I, II in the order given. Actinocin(9to1) = Cc1c2oc3c(C)ccc(C(=O)[*:1])c3nc-2c(C(=O)[*:2])c(N)c1=O; aThr = C[C@H](O)[C@H](N)C(=O)O; NMeV = CN[C@H](C(=O)O)C(C)C; Sar = CNCC(=O)O

system: SK-MEL-28 melanoma; test: NCI-60 one-dose screen, 48 h (100 = growth as untreated, 0 = no growth, -100 = all killed); conditions: 10 µM

| SMILES | growth |
| --- | --- |
| N#C/C(=C1C=C/C(=N\O)C(Cl)=C\1)c1ccccc1 | 68.9% |
| CN(C)CCC(=O)c1c[nH]c2ccccc12 | 115% |
| O=c1[nH]cc(F)c(=O)[nH]1 | 62.2% |
| CSc1ccc2c(c1)C(N1CCN(C)CC1)Cc1ccccc1S2 (configuration not stated) | -63.8% (active) |
| COc1cc(C(C)(C)C)cc(OC)c1C(O)(c1c(OC)cc(C(C)(C)C)cc1OC)c1c(OC)cc(C(C)(C)C)cc1OC | -99.4% (active) |
| S=c1[nH]nc(Cc2ccccc2)c(=S)[nH]1 | 114% |
| O=C(/C(=C/c1ccccc1)CBr)c1ccccc1 | 94.4% |
| Nc1ccc2cc(Br)c3ccccc3c2c1 | 80.8% |
| Cc1cc(NCCCN(C)C)c2ccc3c(ccc4c(NCCCN(C)C)cc(C)nc43)c2n1 | -97.6% (active) |
| Cc1cnc(/C=N\NC(N)=S)c2cccc(N)c12 | 34.5% |
| CCCCCCCCCCCCCCCCCN | 101% |
| BrC/C=C/C[P+](c1ccccc1)(c1ccccc1)c1ccccc1 | 53.2% |

system: SK-MEL-2 melanoma; test: as above; conditions: 10 µM

| SMILES | growth |
| --- | --- |
| CN(C)CCC(=O)c1c[nH]c2ccccc12 | 105% |
| O=c1[nH]cc(F)c(=O)[nH]1 | 71.4% and 106% |
| COc1cc(C(C)(C)C)cc(OC)c1C(O)(c1c(OC)cc(C(C)(C)C)cc1OC)c1c(OC)cc(C(C)(C)C)cc1OC | -59.1% (active) |
| S=c1[nH]nc(Cc2ccccc2)c(=S)[nH]1 | 104% |
| O=C(/C(=C/c1ccccc1)CBr)c1ccccc1 | 93.4% |
| Nc1ccc2cc(Br)c3ccccc3c2c1 | 103% |
| CN1CCN(c2ccc3nc(-c4ccc5nc(-c6ccc(O)cc6)[nH]c5c4)[nH]c3c2)CC1 | 108% |
| Cc1cc(NCCCN(C)C)c2ccc3c(ccc4c(NCCCN(C)C)cc(C)nc43)c2n1 | -62.8% (active) |
| Cc1c2oc3c(C)ccc(C(=O)N[C@@H]4C(=O)N[C@H](C(C)C)C(=O)N5CCC[C@H]5C(=O)N(C)CC(=O)N(C)[C@@H](C(C)C)C(=O)O[C@H]4C)c3nc-2c(C(=O)N[C@@H]2C(=O)N[C@H](C(C)C)C(=O)N3CCC[C@H]3C(=O)N(C)CC(=O)N(C)[C@@H](C(C)C)C(=O)O[C@H]2C)c(N)c1=O (I: [aThr][dV]P[Sar][NMeV] / II: [aThr][dV]P[Sar][NMeV]; ester I:1-I:C, II:1-II:C; linker I:N-II:N via Actinocin(9to1)) | -53.1% (active) |
| Cc1cnc(/C=N\NC(N)=S)c2cccc(N)c12 | -6.16% (active) |
| CCCCCCCCCCCCCCCCCN | 110% |
| BrC/C=C/C[P+](c1ccccc1)(c1ccccc1)c1ccccc1 | 78.7% |

system: SN12C renal; test: as above; conditions: 10 µM

| SMILES | growth |
| --- | --- |
| N#C/C(=C1C=C/C(=N\O)C(Cl)=C\1)c1ccccc1 | 34.8% |
| CN(C)CCC(=O)c1c[nH]c2ccccc12 | 104% |
| O=c1[nH]cc(F)c(=O)[nH]1 | 57% and 73% |
| CSc1ccc2c(c1)C(N1CCN(C)CC1)Cc1ccccc1S2 (configuration not stated) | 35.6% |
| COc1cc(C(C)(C)C)cc(OC)c1C(O)(c1c(OC)cc(C(C)(C)C)cc1OC)c1c(OC)cc(C(C)(C)C)cc1OC | -80.2% (active) |
| S=c1[nH]nc(Cc2ccccc2)c(=S)[nH]1 | 113% |
| O=C(/C(=C/c1ccccc1)CBr)c1ccccc1 | 71.4% |
| Nc1ccc2cc(Br)c3ccccc3c2c1 | 63.8% |
| CN1CCN(c2ccc3nc(-c4ccc5nc(-c6ccc(O)cc6)[nH]c5c4)[nH]c3c2)CC1 | 88.9% |
| Cc1cc(NCCCN(C)C)c2ccc3c(ccc4c(NCCCN(C)C)cc(C)nc43)c2n1 | -49.6% (active) |
| Cc1c2oc3c(C)ccc(C(=O)N[C@@H]4C(=O)N[C@H](C(C)C)C(=O)N5CCC[C@H]5C(=O)N(C)CC(=O)N(C)[C@@H](C(C)C)C(=O)O[C@H]4C)c3nc-2c(C(=O)N[C@@H]2C(=O)N[C@H](C(C)C)C(=O)N3CCC[C@H]3C(=O)N(C)CC(=O)N(C)[C@@H](C(C)C)C(=O)O[C@H]2C)c(N)c1=O (I: [aThr][dV]P[Sar][NMeV] / II: [aThr][dV]P[Sar][NMeV]; ester I:1-I:C, II:1-II:C; linker I:N-II:N via Actinocin(9to1)) | 14.9% |
| Cc1cnc(/C=N\NC(N)=S)c2cccc(N)c12 | -12.9% (active) |
| CCCCCCCCCCCCCCCCCN | 96.8% |
| BrC/C=C/C[P+](c1ccccc1)(c1ccccc1)c1ccccc1 | 64.4% |

system: UO-31 renal; test: as above; conditions: 10 µM

| SMILES | growth |
| --- | --- |
| N#C/C(=C1C=C/C(=N\O)C(Cl)=C\1)c1ccccc1 | 34% |
| CN(C)CCC(=O)c1c[nH]c2ccccc12 | 77.3% |
| O=c1[nH]cc(F)c(=O)[nH]1 | 29.3% and 41.7% |
| CSc1ccc2c(c1)C(N1CCN(C)CC1)Cc1ccccc1S2 (configuration not stated) | 15.5% |
| COc1cc(C(C)(C)C)cc(OC)c1C(O)(c1c(OC)cc(C(C)(C)C)cc1OC)c1c(OC)cc(C(C)(C)C)cc1OC | -75.7% (active) |
| S=c1[nH]nc(Cc2ccccc2)c(=S)[nH]1 | 76.3% |
| O=C(/C(=C/c1ccccc1)CBr)c1ccccc1 | 69.9% |
| Nc1ccc2cc(Br)c3ccccc3c2c1 | 42.9% |
| CN1CCN(c2ccc3nc(-c4ccc5nc(-c6ccc(O)cc6)[nH]c5c4)[nH]c3c2)CC1 | 103% |
| Cc1cc(NCCCN(C)C)c2ccc3c(ccc4c(NCCCN(C)C)cc(C)nc43)c2n1 | -54.7% (active) |
| Cc1c2oc3c(C)ccc(C(=O)N[C@@H]4C(=O)N[C@H](C(C)C)C(=O)N5CCC[C@H]5C(=O)N(C)CC(=O)N(C)[C@@H](C(C)C)C(=O)O[C@H]4C)c3nc-2c(C(=O)N[C@@H]2C(=O)N[C@H](C(C)C)C(=O)N3CCC[C@H]3C(=O)N(C)CC(=O)N(C)[C@@H](C(C)C)C(=O)O[C@H]2C)c(N)c1=O (I: [aThr][dV]P[Sar][NMeV] / II: [aThr][dV]P[Sar][NMeV]; ester I:1-I:C, II:1-II:C; linker I:N-II:N via Actinocin(9to1)) | -12.6% (active) |
| Cc1cnc(/C=N\NC(N)=S)c2cccc(N)c12 | 1.67% (active) |
| CCCCCCCCCCCCCCCCCN | 87.6% |
| BrC/C=C/C[P+](c1ccccc1)(c1ccccc1)c1ccccc1 | 66.2% |
